Test results as given in PubChem BioAssay (NCATS).
Inconclusive results are not listed. Activity calls are given as the source filed them. Unless noted, calls come from the whole dose curve; as a rule, active = well fitted curve in the direction sought with a large enough effect; inconclusive = small, poorly fitted or top-dose-only effect, or another doubt; inactive = no such curve, though single readings can be large; an effect the other way counts as inactive or inconclusive.

Legend:
[1] = target: Cytochrome P450 3A4 (Homo sapiens) (UniProt P08684); experiment: qHTS Assay for Inhibitors and Substrates of Cytochrome P450 3A4 (AID 884); note: % is set by controls: 0 for no effect and ±100 for the full control effect; nearly all actives have a fitted effect of over 50% in size
Procedure, shortened: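 20 nM human CYP3A4 with 25 uM Luciferin-PPXE (at KM) in 200 mM KPO4, preincubated 10 min with compound; NADPH regeneration started a 60 min RT reaction. Luciferin detected by luminescence, normalized to 57 uM ketoconazole as full inhibition.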

[2] = qHTS Assay for Identification of Small Molecule Agonists for Hypoxia Response Element Signaling Pathway (AID 914; active = well fitted activation curve with a large enough effect in the signal ratio, with a control signal flat, not every such curve was filed as active; the % refers to the signal ratio; note: % of control where 0% means no effect); settings: ME-180 (cervical carcinoma) HRE-bla reporter, beta-lactamase ratio, CoCl2, 17 h; activation: stronger effect = higher value
Procedure, shortened: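 HRE-bla ME-180 cells with beta-lactamase reporter under hypoxia response element, compounds with EC50 CoCl2 for 17 hours at 37 C. CCF4 substrate, 460nm/530nm emission ratio gave %Activity; AC50 from titration series.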

[3] = S16 Schwann cell PMP22 intronic element beta-lactamase assay (AID 624044; calls by dose curve;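 note: 0% = DMSO and -100% = potassium clavulanate positive control; nearly all actives have a fitted effect of over 15% in size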)
Procedure, shortened: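 Rat S16 Schwann cells with beta-Lac driven by a PMP22 intronic element, compound-treated 24 h at 37 °C. LiveBLAzer FRET B/G read: 460 nm normalized to potassium clavulanate vs DMSO; 535 nm FRET as viability; concentration-effect curves classified.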

7G8 = experiment: qHTS profiling for inhibitors of Plasmodium falciparum proliferation (AID 504749);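 note: 0% = DMSO vehicle and full inhibition = artemisinin control; nearly all actives have a fitted effect of over 60% in size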; settings: P. falciparum in erythrocytes, SYBR Green DNA, 72 h; series mostly up to 12.8 µM
Procedure, shortened: (§1)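 Parasite proliferation within erythrocytes, 72 h exposure. Endpoint: SYBR Green I fluorescence after overnight lysis at room temperature. Controls: 0.29 uM artemisinin, DMSO.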

CP203 = experiment: as above; settings: P. falciparum in erythrocytes, SYBR Green DNA, 72 h; series mostly up to 12.8 µM
Procedure, shortened: as §1

CP215 = experiment: as above; settings: P. falciparum in erythrocytes, SYBR Green DNA, 72 h; series mostly up to 12.8 µM
Procedure, shortened: as §1

CP335 = experiment: as above; settings: P. falciparum in erythrocytes, SYBR Green DNA, 72 h; series mostly up to 12.8 µM
Procedure, shortened: as §1

DFO2036 = experiment: as above; settings: P. falciparum in erythrocytes, SYBR Green DNA, 72 h; series mostly up to 12.8 µM
Procedure, shortened: as §1

GB4 = experiment: as above; settings: P. falciparum in erythrocytes, SYBR Green DNA, 72 h; series mostly up to 12.8 µM
Procedure, shortened: as §1

ICS = experiment: as above; settings: P. falciparum in erythrocytes, SYBR Green DNA, 72 h; series mostly up to 12.8 µM
Procedure, shortened: as §1

P94_40 = experiment: as above; settings: P. falciparum in erythrocytes, SYBR Green DNA, 72 h; series mostly up to 12.8 µM
Procedure, shortened: as §1

PC26 = experiment: as above; settings: P. falciparum in erythrocytes, SYBR Green DNA, 72 h; series mostly up to 12.8 µM
Procedure, shortened: as §1

TAB109 = experiment: as above; settings: P. falciparum in erythrocytes, SYBR Green DNA, 72 h; series mostly up to 12.8 µM
Procedure, shortened: as §1

W2 = experiment: as above; settings: P. falciparum in erythrocytes, SYBR Green DNA, 72 h; series mostly up to 12.8 µM
Procedure, shortened: as §1

[4] = S16 Schwann cell viability assay (CellTiter-Glo assay) (AID 624031);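 note: cellular ATP luminescence as a viability measure; plate controls were DMSO-treated cells for no effect and cell-free wells for full effect; nearly all actives have a fitted effect of over 70% in size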
Procedure, shortened: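 Native S16 rat Schwann cells, 500-750 cells/well in DMEM with 10% FBS, dosed with compound after overnight culture and incubated 24h at 37 degree Celsius/5% CO2. Viability by CellTiter-Glo luminescence; % activity normalized to no-cell wells and DMSO-treated cells.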

CP260 = experiment: qHTS profiling for inhibitors of Plasmodium falciparum proliferation (AID 504749);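 note: 0% = DMSO vehicle and full inhibition = artemisinin control; nearly all actives have a fitted effect of over 60% in size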; settings: P. falciparum in erythrocytes, SYBR Green DNA, 72 h; series mostly up to 12.8 µM
Procedure, shortened: as §1

Chain of Cytochrome P450 3A4 (Homo sapiens) (P08684 whole entry, looked up): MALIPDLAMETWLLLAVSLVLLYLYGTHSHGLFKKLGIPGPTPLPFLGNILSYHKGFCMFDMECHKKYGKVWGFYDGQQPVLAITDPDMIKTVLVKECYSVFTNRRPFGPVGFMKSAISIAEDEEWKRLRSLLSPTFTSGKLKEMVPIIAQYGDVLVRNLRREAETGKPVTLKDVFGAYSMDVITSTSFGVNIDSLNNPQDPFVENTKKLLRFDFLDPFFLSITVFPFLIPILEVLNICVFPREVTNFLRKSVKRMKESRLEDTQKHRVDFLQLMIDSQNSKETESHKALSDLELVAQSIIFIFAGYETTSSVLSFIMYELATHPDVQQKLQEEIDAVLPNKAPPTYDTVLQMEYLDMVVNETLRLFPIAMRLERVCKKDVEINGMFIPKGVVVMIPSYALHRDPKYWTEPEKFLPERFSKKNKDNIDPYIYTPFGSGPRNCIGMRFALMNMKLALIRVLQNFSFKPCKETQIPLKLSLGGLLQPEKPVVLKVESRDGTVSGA

C[C@@H](C(=O)O)c1ccc(N2Cc3ccccc3C2=O)cc1
inactive: Potency [1]

C[C@@]12CCC(=O)C[C@@H]1CC(=O)[C@H]1[C@H]3CCC[C@]3(C)C(=O)C[C@@H]12 (tested in a mixture with another compound)
inactive: activation [2] -12.7%

COc1c(O[C@H]2O[C@@H](CO)[C@@H](O)[C@@H](O)[C@@H]2O)cc2c(c1OC)-c1ccc(SC)c(=O)cc1[C@H](NC(C)=O)CC2
inactive: Potency [3] | Potency (7G8) | Potency (CP203) | Potency (CP215) | Potency (CP335) | Potency (DFO2036) | Potency (GB4) | Potency (ICS) | Potency (P94_40) | Potency (PC26) | Potency (TAB109) | Potency (W2)

CO[C@@H]1C[C@H](O[C@H]2[C@@H](C)[C@H](O[C@@H]3O[C@@H](C)C[C@@H](N(C)C)[C@@H]3OC(C)=O)[C@H](C)C[C@]3(CO3)C(=O)[C@H](C)[C@H](OC(C)=O)[C@H](C)[C@H](C)OC(=O)[C@@H]2C)O[C@H](C)[C@@H]1OC(C)=O
inactive: outcome [4] | Potency [3] | Potency (7G8) | Potency (CP203) | Potency (CP215) | Potency (CP260) | Potency (ICS) | Potency (P94_40) | Potency (PC26) | Potency (TAB109)

COc1ccc(OC)c([C@H](O)CNC(=O)CN)c1
inactive: outcome [4] | Potency (7G8) | Potency (CP203) | Potency (CP215) | Potency (CP260) | Potency (CP335) | Potency (DFO2036) | Potency (GB4) | Potency (ICS) | Potency (P94_40) | Potency (PC26) | Potency (TAB109) | Potency (W2)

CCc1c(C)[nH]c2c1C(=O)[C@H](CN1CCOCC1)CC2
inactive: outcome [4] | Potency (7G8) | Potency (CP215) | Potency (CP260) | Potency (CP335) | Potency (DFO2036) | Potency (GB4) | Potency (ICS) | Potency (P94_40) | Potency (PC26) | Potency (TAB109) | Potency (W2)

CS(=O)(=O)c1ccc([C@H](O)[C@H](CO)NC(=O)C(Cl)Cl)cc1
inactive: Potency [3] | Potency (7G8) | Potency (CP260) | Potency (PC26)

C[C@H](Oc1ccccc1)C(=O)N[C@@H]1C(=O)N2[C@@H]1SC(C)(C)[C@@H]2C(=O)O
inactive: outcome [4] | Potency [3] | Potency (7G8) | Potency (CP203) | Potency (CP215) | Potency (CP260) | Potency (GB4) | Potency (ICS) | Potency (P94_40) | Potency (PC26) | Potency (TAB109) | Potency (W2)

C#C[C@]1(O)CC[C@@H]2[C@H]3CCC4=CCCC[C@@H]4[C@@H]3CC[C@@]21C
inactive: outcome [4] | Potency [3] | Potency (7G8) | Potency (CP203) | Potency (CP215) | Potency (CP260) | Potency (CP335) | Potency (DFO2036) | Potency (GB4) | Potency (ICS) | Potency (P94_40) | Potency (PC26) | Potency (TAB109) | Potency (W2)
